Data on 40 compounds can be found in PubChem BioAssay (NCI).

Compounds without any hit were thinned out: in the full panel of roughly 83,000, 20% have a hit.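 Each cell line was grown in a 96-well plate and treated with one concentration of compound for 48 hours. Values below 10 were considered active.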 Values without a mark were called inactive. Activity calls are given as the source filed them.

The experiment relates to MDA-MB-468 breast. In words: NCI-60 one-dose screen, 48 h (100 = growth as untreated, 0 = no growth, -100 = all killed). The following applies: 10 µM unless noted.
On to `COc1ccc(-c2csc(NC(=O)c3cc(OC)c(OC)c(OC)c3)n2)cc1`, for which the growth was 86.8%.

On to `Cc1cc(C)n(Cc2cc(C(C)(C)C)cc(C(C)(C)C)c2)c(=O)c1C#N`, for which the growth is 97.4%.

Regarding `COc1ccc(-n2c(-c3ccccc3)c(-c3ccccc3)c3c(SCC(=O)N/N=C/c4ccc(Cl)cc4)ncnc32)cc1`, the growth was 77.6%.

With `CC(=O)c1cnc2ccc(-c3cc(Cl)c(O)c(Cl)c3)nc2c1NC1CCC(CN(C)C)CC1` (stereo not given), the growth was -62% [2.5 µM] (active).

For `O=[N+]([O-])c1cc(S(=O)(=O)Oc2ccccc2)ccc1Cl`, the growth was -78.1% (active).

For `C=C1C(=O)O[C@H]2[C@H]1CC/C(COC(=O)c1ccc3ccccc3c1)=C\CC[C@@]1(C)O[C@@H]21`, the growth was -57.9% (active).

With `FC(F)(F)c1cc(NC2=NCCN=C(Nc3cc(C(F)(F)F)cc(C(F)(F)F)c3)SS2)cc(C(F)(F)F)c1`, the growth was 23.6%.

With `O=S(=O)(NC1c2ccccc2C[C@H]1O)c1ccc(Cl)cc1Cl` (stereo not given in full), the growth was 85.7%.

Turning to `CC(C)OC(=O)Nc1cc(F)c(F)cc1F`, the growth was 84%.

Consider `CCCCN1C=CCN(CCCC)C1`, for which the growth is -1.66% (active).

Turning to `CC/C=C\C[C@H](O)C/C=C1/C(=O)C=C[C@@H]1C/C=C\CCCC(=O)NC`, the growth is -47.4% (active).

Regarding `CN(C)N1C(=O)c2c(Cl)c(Cl)c(Cl)c(Cl)c2C1=O`, the growth was 96.1%.

In the case of `COc1cccc(N2CCN(CC(=O)N3CCN(c4nnc(-c5ccc(Cl)cc5)c(-c5ccc(Cl)cc5)n4)CC3)CC2)c1`, the growth was 76.5%.

Consider `COc1ccc2c(c1)c(-c1nnc(N)nc1-c1c[nH]c3ccc(F)cc13)cn2C`, for which the growth was 2.84% (active).

For the compound `CCOC(=O)C1OC2(CCCC2)OC1C(=O)OCC` (stereo not given), the growth was 100%.

For `C=C1C(=O)O[C@H]2[C@H]1CC/C(COC(=O)C(=O)c1cn(C)c3ccc(OC)cc13)=C\CC[C@@]1(C)O[C@@H]21`, the growth was -63.6% (active).

For the compound `COC(=O)CCCNCCCn1ccc2cc(NCc3cccc(-c4ccccc4)c3C)ccc21`, the growth is 53.4%.

As to `CC(C)(C)CC(C)(C)c1ccc(OCCSC(=N)N)cc1`, the growth is -23.9% (active).

For the compound `COc1ccc(Nc2cc(C)nc(N3CCN(c4ccnc5cc(Cl)ccc45)CC3)n2)cc1`, the growth was 21.7%.

On to `O=C(NC(Cc1ccccc1)C(=O)CCl)OCc1ccccc1` (stereo not given), for which the growth was 79.8%.

As to `CCCC1CCCCN1C(=O)OCC(C)C` (stereo not given), the growth was 97.4%.

On to `CCN(CC)CCNc1ncnc2c1cnn2-c1ccc(Cl)cc1`, for which the growth was 57.6%.

For `COc1ccc(C2C=C(c3ccc(Cl)c(Cl)c3)N=C3SC(C)=CN32)cc1` (stereo not given), the growth is 88.6%.

For the compound `COc1ccc(-c2c(-c3ccc(OC)c(O)c3)cnc3ncnn23)cc1`, the growth is 109%.

With `Nc1ccc(F)cc1F`, the growth is 92.7%.

On to `O=C(NCCN1CCC(O)CC1)c1cc2c(o1)C(=O)c1ccccc1C2=O`, for which the growth was -85.8% (active).

Regarding `CC[C@@](C)(NC(=O)C(C)(C)NC(=O)[C@@H](NC(=O)[C@@H]1CCCN1C(=O)C(C)(C)NC(=O)[C@H](CC(C)C)NC(=O)CNC(=O)C(C)(C)NC(=O)[C@@H](NC(=O)C(C)(C)NC(=O)[C@H](CCC(N)=O)NC(=O)[C@H](C)NC(=O)C(C)(C)NC(=O)[C@H](C)NC(=O)C(C)(C)NC(=O)[C@@H]1CCCN1C(=O)C(C)(C)NC(C)=O)C(C)C)C(C)C)C(=O)N[C@@H](CCC(N)=O)C(=O)N[C@@H](CCC(N)=O)C(=O)N[C@H](CO)Cc1ccccc1`, the growth is -3.95% [4.25 µM] (active).

As to `CCOC(=O)c1c(C)c2c(n1C)CSc1cc(C(=O)c3ccccc3)c(=O)[nH]c1-2`, the growth is 96.6% [100 µM].

On to `COc1ccc2c(CCc3ccc(Cl)cc3)c3[n+](cc2c1OC)CCc1cc2c(cc1-3)OCO2`, for which the growth is -11.7% (active).

Take `COc1ccc(C2=Nn3c(nnc3-n3nc(C)cc3C)SC2)cc1`: the growth was 22.2%.

Turning to `COc1cc(C2C3=C(COC3=O)N(CCO)c3cc4c(cc32)OCO4)cc(OC)c1OC` (stereo not given), the growth was 0.559% (active).

`O=C(Nc1nc(-c2ccccc2Cl)cs1)c1cc(-c2ccc(Cl)cc2)nc2ccc(Cl)cc12`: the growth was 89.4%.

On to `Cn1cnc2c1c(=O)n(CCC(=O)Nc1ccc(F)cc1)c(=O)n2C`, for which the growth is 113%.

As for `CN1CCN(CC#CCn2c3c(c4ccccc42)C[C@]2(C)[C@H]4CC[C@@H]5[C@H]6[C@H]7OC(=O)[C@@]6(CCC7(C)C)CC[C@@]5(C)[C@]4(C)CC[C@H]2C3(C)C)CC1`, the growth is 93.9%.

Consider `NC(=O)c1cc2c3ccccc3ccn2c1-c1ccccc1`, for which the growth was 17.5%.

For the compound `CC(=Nc1ccccc1)C1=C(O)C(Cc2ccc(O)cc2)NC1=O` (stereo not given), the growth is 17.6%.

Consider `COC1(OC)C2(Cl)CCC1(Cl)C(Cl)=C2Cl`, for which the growth was 111%.

As for `C=C(C)CCC(C)N1CCC(N2CCC(C(=O)NCCc3ccccc3)CC2)CC1` (stereo not given), the growth was 48.4%.

For `O=C1[C@@H]2Cc3c([nH]c4ccccc34)[C@H](c3c(Cl)cccc3Cl)N2C(=O)CN1C1CCN(Cc2ccccc2)CC1`, the growth is -33.4% (active).

Regarding `Cc1ccc(NC(=S)/N=c2/n(-c3ccccc3)nc3n2CCN3C2=NCCN2)cc1`, the growth was 104%.
